# From PubChem BioAssay (NCATS)
# Results filed as inconclusive are left out. Active and inactive are the calls of the source. Calls follow the shape of the dose curve; as a rule, active = well fitted curve in the direction sought with a large enough effect; inconclusive = small, poorly fitted or top-dose-only effect, or another doubt; inactive = no such curve, though single readings can be large; an effect the other way counts as inactive or inconclusive.
# Assay: qHTS of pediatric cancer cell lines to identify multiple opportunities for drug repurposing: Confirmatory screen for DAOY cells (AID 1347114); also: nearly all actives have a fitted effect of over 65% in size
# Conditions: DAOY medulloblastoma cells viability, cytotoxicity qHTS; series mostly up to 97.2 µM
# Method in brief: (§1)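 Viability measured as metabolically active cells via CellTiter-Glo luminescence following 48 hours of compound exposure, 11-point dilutions in confirmatory testing. 500-1,000 cells/well plated 5 hours before dosing; controls were DMSO and 2.3 µM bortezomib.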
# Potency is read from the fitted curve at half-maximal effect.
row,SMILES,Potency
1,Nc1ccc([N+](=O)[O-])cc1O,inactive
2,CN(C)c1ccc(C(=C2C=CC(=[N+](C)C)C=C2)c2ccccc2)cc1,0.657 µM (active)
3,N=C1N=C(N)c2cc3ccccc3cc21,42.7 µM (active)
4,COc1cccc2c1C(=O)c1c(O)c3c(c(O)c1C2=O)C[C@@](O)(C(=O)CO)C[C@@H]3O[C@H]1C[C@H](N)[C@H](O[C@@H]2CCCCO2)[C@H](C)O1,11.7 µM (active)

# Assay: qHTS of pediatric cancer cell lines to identify multiple opportunities for drug repurposing: Confirmatory screen for NB-EBc1 cells (AID 1347115);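 also: cells exposed to compound for 48 h before the viability read; nearly all actives have a fitted effect of over 45% in size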
# Conditions: NB-EBc1 neuroblastoma cells, viability (cytotoxicity); series mostly up to 95.5 µM
# Method in brief: (§2)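 Viability after 48 h compound treatment at 37C, 500-1,000 cells/well, read as ATP luminescence with CellTiter-Glo. Primary screens used 11-point (MIPE, 0.78 nM-46 µM) or 8-point (NPC, 0.59 nM-46 µM) final concentrations; follow-up screens used 11-point dilutions.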
row,SMILES,Potency
1,Nc1ccc([N+](=O)[O-])cc1O,inactive
2,CN(C)c1ccc(C(=C2C=CC(=[N+](C)C)C=C2)c2ccccc2)cc1,0.827 µM (active)
3,Oc1c(Br)cc(Br)c2cccnc12,26.1 µM (active)
4,COc1cccc2c1C(=O)c1c(O)c3c(c(O)c1C2=O)C[C@@](O)(C(=O)CO)C[C@@H]3O[C@H]1C[C@H](N)[C@H](O[C@@H]2CCCCO2)[C@H](C)O1,3.29 µM (active)
5,[O-][n+]1ccccc1SSc1cccc[n+]1[O-],2.57 µM (active)

# Assay: qHTS of pediatric cancer cell lines to identify multiple opportunities for drug repurposing: Confirmatory screen for SJ-GBM2 cells (AID 1347116); also: nearly all actives have a fitted effect of over 60% in size
# Conditions: SJ-GBM2 glioblastoma cells, viability; series mostly up to 97.2 µM
# Method in brief: as §1
row,SMILES,Potency
1,Nc1ccc([N+](=O)[O-])cc1O,inactive
2,CN(C)c1ccc(C(=C2C=CC(=[N+](C)C)C=C2)c2ccccc2)cc1,1.31 µM (active)
3,Oc1c(Br)cc(Br)c2cccnc12,inactive
4,COc1cccc2c1C(=O)c1c(O)c3c(c(O)c1C2=O)C[C@@](O)(C(=O)CO)C[C@@H]3O[C@H]1C[C@H](N)[C@H](O[C@@H]2CCCCO2)[C@H](C)O1,14.7 µM (active)

# Assay: qHTS of pediatric cancer cell lines to identify multiple opportunities for drug repurposing: Confirmatory screen for BT-37 cells (AID 1347117); also: nearly all actives have a fitted effect of over 55% in size
# Conditions: BT-37 pediatric cancer cells, viability
# Method in brief: as §2
row,SMILES,Potency
1,CN(C)c1ccc(C(=C2C=CC(=[N+](C)C)C=C2)c2ccccc2)cc1,0.657 µM (active)
2,COC(=O)Nc1nc2ccc(C(=O)C3CC3)cc2[nH]1,2.33 µM (active)
3,N=C1N=C(N)c2cc3ccccc3cc21,38 µM (active)
4,Oc1c(Br)cc(Br)c2cccnc12,18.5 µM (active)
5,COc1cccc2c1C(=O)c1c(O)c3c(c(O)c1C2=O)C[C@@](O)(C(=O)CO)C[C@@H]3O[C@H]1C[C@H](N)[C@H](O[C@@H]2CCCCO2)[C@H](C)O1,1.17 µM (active)
6,[O-][n+]1ccccc1SSc1cccc[n+]1[O-],0.811 µM (active)

# Assay: qHTS of pediatric cancer cell lines to identify multiple opportunities for drug repurposing: Confirmatory screen for TC32 cells (AID 1347118);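 also: cells exposed to compound for 48 h before the read; nearly all actives have a fitted effect of over 65% in size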
# Conditions: TC32 Ewing sarcoma cells viability qHTS
# Method in brief: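 Measured quantity: luminescence from CellTiter-Glo, reflecting metabolically active TC32 cells following 48 h of compound. Curves came straight from multi-point titrations, with 8 or 11 points in primary and 11 in confirmatory screening.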
row,SMILES,Potency
1,Nc1ccc([N+](=O)[O-])cc1O,7.59 µM (active)
2,CN(C)c1ccc(C(=C2C=CC(=[N+](C)C)C=C2)c2ccccc2)cc1,0.261 µM (active)
3,COC(=O)Nc1nc2ccc(C(=O)C3CC3)cc2[nH]1,1.17 µM (active)
4,N=C1N=C(N)c2cc3ccccc3cc21,17 µM (active)
5,Oc1c(Br)cc(Br)c2cccnc12,1.65 µM (active)
6,COc1cccc2c1C(=O)c1c(O)c3c(c(O)c1C2=O)C[C@@](O)(C(=O)CO)C[C@@H]3O[C@H]1C[C@H](N)[C@H](O[C@@H]2CCCCO2)[C@H](C)O1,0.465 µM (active)
7,[O-][n+]1ccccc1SSc1cccc[n+]1[O-],1.29 µM (active)
